Screens (PubChem)
The list is not random: actives were taken first. Their share in the collection is about 0.65%.
BJeLR lethal – kills HRASV12-expressing BJeLR cells; BJeLR (HRASV12) viability, CellTiter-Glo ATP luminescence, 48 h; inhibition, % (concentration not given with the values); 0.17% of 300,000 active; in the data active = inhibition above about 50%
Sa RN4220 lethal – S. aureus RN4220 growth inhibition. OD600, 16 h. 0.33% of 330,000 active. inhibition, % (no concentration beside the values). AID 1259311; in the data active = inhibition above about 85%
ugtP null kill – compounds lethal to S. aureus RN4220 ugtP deletion mutant | 0.54% of 330,000 active | growth inhibition, % (concentration not given with the values) | OD600 growth, 16 h; in the data active = growth inhibition above about 68%
Hits are given with their value.

Screening COc1ccc(/C=C/C(=O)c2c(O)n(CCC3=CCCCC3)c(=O)[nH]c2=O)cc1 returned BJeLR lethal inactive, Sa RN4220 lethal 89 and ugtP null kill 92.
Screening COc1cc(NN=C(C)c2ccc(O)c(C)c2)nc(-c2ccccc2)n1 returned Sa RN4220 lethal inactive and ugtP null kill inactive.
`Nc1ccccc1-[n+]1c(-c2ccccc2)cc(-c2ccccc2)cc1-c1ccccc1` gave BJeLR lethal inactive, Sa RN4220 lethal inactive and ugtP null kill inactive.
CCc1nc(C)cn1S(=O)(=O)c1ccc([N+](=O)[O-])cc1 was read as BJeLR lethal inactive, Sa RN4220 lethal 97 and ugtP null kill 94.
Screening Oc1ccc(/C=N/Nc2nccnc2Cl)c(O)c1 returned BJeLR lethal 68.0.
Screening Cc1ccc(C=NNc2ccnc3cc(Cl)ccc23)c(C)c1 returned Sa RN4220 lethal 99.4 and ugtP null kill 100.8.
For Cc1c(CCOC(=O)C23CC4CC(CC(C)(C4)C2)C3)sc[n+]1Cc1ccccc1 the results were BJeLR lethal inactive, Sa RN4220 lethal inactive and ugtP null kill 100.
For Fc1cccc(C[n+]2csc3ccccc32)c1 the results were BJeLR lethal inactive, Sa RN4220 lethal inactive and ugtP null kill 96.
`Cn1c(O)c(N=NC(=O)Cn2ccc(C(F)(F)F)n2)c2ccccc21` gave BJeLR lethal inactive, Sa RN4220 lethal inactive and ugtP null kill inactive.
For O=c1cc(Nc2ccc3c(c2)OCCO3)[nH]c(=O)n1-c1ccc(Cl)cc1 the results were BJeLR lethal inactive, Sa RN4220 lethal inactive and ugtP null kill inactive.
O=C1C(Br)=Cc2cccc3cccc1c23 was read as BJeLR lethal inactive, Sa RN4220 lethal inactive and ugtP null kill 92.
Screening O=C1NC(=S)S/C1=C\C=C\c1ccc([N+](=O)[O-])o1 returned Sa RN4220 lethal 100 and ugtP null kill 100.
For Oc1ccc(C=NNc2ccnc3cc(Cl)ccc23)c(O)c1 the results were Sa RN4220 lethal inactive and ugtP null kill inactive.
For COc1ccc(C(=O)Nc2ccc(S(=O)(=O)Nc3cnc4ccccc4n3)cc2)cc1 the results were BJeLR lethal inactive, Sa RN4220 lethal inactive and ugtP null kill inactive.
O=C(O)CN1C(c2ccccc2O)Nc2ccc(Br)cc2C1c1ccccc1 (stereo not given) was read as BJeLR lethal inactive.
Screening CCc1ccccc1NC(=O)CN1CCN(C(=O)CNC(=O)c2ccccc2F)CC1 returned Sa RN4220 lethal inactive and ugtP null kill inactive.
Screening Cc1[nH]c(-c2ccc(F)cc2)cc1C(=O)N1CCN(c2ccccc2F)CC1 returned BJeLR lethal inactive, Sa RN4220 lethal inactive and ugtP null kill inactive.
`CCOC(=O)C(NC(=O)Nc1ncccn1)(Oc1ccccc1)C(F)(F)F` (stereo not given) gave BJeLR lethal inactive, Sa RN4220 lethal inactive and ugtP null kill inactive.
Screening CCN(CC)S(=O)(=O)c1cc(NS(=O)(=O)c2cccc(Cl)c2)ccc1C returned BJeLR lethal inactive, Sa RN4220 lethal inactive and ugtP null kill inactive.
For COc1ccc(C2Nc3ccccc3C(=O)N2NS(=O)(=O)c2ccc(C)cc2)cc1OC (stereo not given) the results were BJeLR lethal inactive, Sa RN4220 lethal inactive and ugtP null kill inactive.
For CN(C(=O)CSc1ccccc1C(=O)O)C1CCCCC1 the results were BJeLR lethal inactive, Sa RN4220 lethal inactive and ugtP null kill inactive.
`COc1ccc(N/C=C/C(=O)c2ccc(OC)c(OC)c2)cc1` gave BJeLR lethal inactive, Sa RN4220 lethal inactive and ugtP null kill inactive.
Cc1cc(C)nc(SCc2c(F)cccc2Cl)n1 was read as BJeLR lethal inactive, Sa RN4220 lethal inactive and ugtP null kill inactive.
`Cc1cccc(C)c1OC(=O)Cc1ccccc1` gave BJeLR lethal inactive, Sa RN4220 lethal inactive and ugtP null kill inactive.
Screening O=C(NC1CCCCC1)C1CCN(C(=O)NCc2ccccc2)CC1 returned BJeLR lethal inactive, Sa RN4220 lethal inactive and ugtP null kill inactive.
For O=C(/C=C/c1cccs1)NC(=S)NNC(=O)c1ccccc1O the results were BJeLR lethal inactive, Sa RN4220 lethal inactive and ugtP null kill inactive.
Screening COc1ccc(C(=O)NC(=S)Nc2ccc(CN3CCOCC3)cc2)cc1OC returned BJeLR lethal inactive, Sa RN4220 lethal inactive and ugtP null kill inactive.
`CNCC(Cc1ccccc1)NCC(CC1CCCCC1)NCCCc1ccccc1` (stereo not given) gave Sa RN4220 lethal 84.5 and ugtP null kill inactive.
`O=C(NC(Nc1nc2ccc([N+](=O)[O-])cc2s1)(C(F)(F)F)C(F)(F)F)c1ccccc1Cl` gave BJeLR lethal 59.5, Sa RN4220 lethal 100.0 and ugtP null kill 98.5.
For CCC[C@@H](CN1CCC[C@H]1CN1C(N)=NC[C@H]1C(C)C)N1C[C@@H](Cc2ccccc2)N(CCCC2CCCC2)C1=N the results were Sa RN4220 lethal 100 and ugtP null kill 101.
O=C(C1CC1)N(Cc1ccco1)c1nc(-c2ccccc2)cs1 was read as BJeLR lethal inactive, Sa RN4220 lethal inactive and ugtP null kill 96.4.
COc1ccc(C2=NOC(CNC(N)=S)C2)cc1 (stereo not given) was read as BJeLR lethal inactive, Sa RN4220 lethal inactive and ugtP null kill 83.
For CN(CC(=O)N1CCN(c2ccccc2)CC1)C1CCCc2ccccc21 (stereo not given) the results were BJeLR lethal inactive, Sa RN4220 lethal inactive and ugtP null kill inactive.
`O=Nc1c2nc3ccccc3n(O)c-2c2ccccc12` gave BJeLR lethal inactive, Sa RN4220 lethal inactive and ugtP null kill 89.6.
`CCc1ccc(C(=O)NC(=S)Nc2ccc(N3CCOCC3)cc2)cc1` gave BJeLR lethal inactive, Sa RN4220 lethal inactive and ugtP null kill 89.5.
O=C(N/N=C\C=C\c1ccc([N+](=O)[O-])o1)c1cccs1 was read as BJeLR lethal inactive.
For COc1ccc(NC(=O)CN2CCc3ccccc3C2)c([N+](=O)[O-])c1 the results were BJeLR lethal inactive, Sa RN4220 lethal inactive and ugtP null kill inactive.
Screening Cc1cc(/C=c2\sc3nc4ccccc4n3c2=O)c(C)n1-c1ccc(C(=O)O)cc1 returned BJeLR lethal inactive.
COc1cccc(OCc2ccc(Cl)cc2)c1C#N was read as BJeLR lethal inactive, Sa RN4220 lethal inactive and ugtP null kill inactive.
`O=C(Nc1nnc(C2CC2)s1)c1cc([N+](=O)[O-])ccc1N1CCCCC1` gave BJeLR lethal inactive, Sa RN4220 lethal 89 and ugtP null kill inactive.
O=C(O)Cc1c[nH]c2ccccc12 was read as BJeLR lethal inactive, Sa RN4220 lethal inactive and ugtP null kill inactive.
For COc1ccc(C(=O)c2coc(-c3ccccc3C(=O)O)c2C(=O)O)cc1 the results were BJeLR lethal inactive, Sa RN4220 lethal inactive and ugtP null kill inactive.
Screening CCOc1ccc(NC(=O)CSc2nnc(C)n2CCCOC)cc1 returned BJeLR lethal inactive, Sa RN4220 lethal inactive and ugtP null kill inactive.
`NC(=O)c1ccsc1NC(=O)COC(=O)c1ccc([N+](=O)[O-])o1` gave Sa RN4220 lethal inactive and ugtP null kill inactive.
Cc1ccc(CNC(=O)CSc2nc3ccsc3c(=O)n2NC(=O)c2ccccc2)cc1 was read as BJeLR lethal inactive, Sa RN4220 lethal inactive and ugtP null kill inactive.
Screening COc1ccc(-c2nc(CS(=O)CC(=O)NCC3CCCO3)c(C)o2)cc1 (stereo not given) returned BJeLR lethal inactive, Sa RN4220 lethal inactive and ugtP null kill inactive.
Screening O=C(NC(=O)c1c(F)cccc1F)Nc1ccccc1SC(F)F returned BJeLR lethal inactive, Sa RN4220 lethal inactive and ugtP null kill inactive.
`COC(=O)c1cc2ccccc2c(=O)s1` gave BJeLR lethal inactive, Sa RN4220 lethal inactive and ugtP null kill inactive.
For COc1ccc(/C=N\NC(=O)COc2ccc(Cl)cc2Cl)c(C(=O)O)c1OC the results were BJeLR lethal inactive.
